In PubChem BioAssay:
Values joined by “and” are separate entries in the source; they are usually repeats but may differ in a detail not shown here. Equal values may be shown once. Results filed as inconclusive are left out. For part of these data: Results with a measured potency or affinity are listed apart. Active and inactive are the calls of the source. Unless noted, no rule for the calls is given here.

What was measured:
[1] = biological target: ATP-dependent translocase ABCB1 (Homo sapiens) (UniProt P08183); test: P-glycoprotein substrate transport blockade – cell-based (AID 377; in the data active = fluorescence slope change above about 50%); conditions: MDR1-expressing cells, fluorescent substrate accumulation slope; stronger effect = higher value; concentration not given here
[2] = blockers of polyQ-driven CASP3 activation – cell-based (AID 1583); conditions: polyglutamine-induced caspase-3 activation, cell assay; stronger effect = higher value;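 tested at 10 µM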
[3] = yeast 75Q aggregation reduction – 75Q-TubU reporter (AID 1593); conditions: Yeast 75Q polyglutamine aggregation reporter
[4] = restoration of touch response, mutant HTT neurons – whole organism, C. elegans mechanosensory neurons, N-terminal huntingtin (AID 1599); conditions: C. elegans polyQ-huntingtin mechanosensory neurons, stronger effect = higher value
[5] = blockers of cytochrome c efflux from mitochondria – biochemical, purified mitochondria (AID 1603); conditions: stronger effect = lower value;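 also: mouse liver mitochondria challenged with calcium chloride; signal normalized to the plate average as 100%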
[6] = polyglutamine aggregate formation blockers (AID 1604); conditions: polyglutamine-induced protein aggregation inhibition assay; stronger effect = higher value; tested at 2.5 µM
[7] = rescue of PC12 cells from polyQ htt toxicity – LDH release (AID 1610); conditions: PC12 mutant huntingtin toxicity, final LDH at 4 uM, stronger effect = lower value
[8] = glutamate transport activators, MN-1 cells, MN-1 cell line (AID 1612); conditions: MN-1 motor neuron cells, stronger effect = higher value;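 also: tested at 1 µM final; 0% = mean of DMSO vehicle wells on each plate; positive means more glutamate uptake than control and negative means less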
[9] = GFP-Q80 aggregate reduction, neuronal-like cells, cell-based, NGF-treated PC12, GFPQ80 (AID 1614); conditions: PC12 NGF-treated GFP-polyQ80 inclusion reduction;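 also: lower means fewer inclusions and 0 means no inclusions at all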
[10] = 75Q-TubH aggregate inhibition, S. cerevisiae, yeast (AID 1616); conditions: S. cerevisiae 75Q-TubH polyglutamine aggregation suppression; stronger effect = higher value
[11] = compounds altering circadian rhythm period length – cell-based, LOPAC library, luminescence reporter (AID 2774); conditions: circadian reporter cells, at 7 µM, actives lie on both sides;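 also: values are relative to mean of DMSO wells on each plate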
[12] = compounds altering viability of human ES cells (AID 493140); conditions: human embryonic stem cell survival screen; stronger effect = higher value;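 also: cells exposed to compounds for four days before counting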
[13] = test system: Hepatitis C virus NS3 helicase; test: blockers of NS3h binding to ssDNA – biochemical, fluorescence polarization, LOPAC1280 library, primary screen (AID 687035; in the data active = inhibition above about 37%); conditions: Purified HCV NS3 helicase, Cy5-dT15 ssDNA binding fluorescence polarization; stronger effect = higher value; concentration not given here
[14] = compounds altering Cy5-DNA-NS3h complex signal – biochemical, LOPAC1280, artefact control for HCV NS3 helicase inhibitor project (AID 687037); conditions: Cy5-DNA-NS3h complex fluorescence interference counterscreen
[15] = signal quenchers or enhancers, Cy5 substrate/SSB – biochemical, NIH Clinical Collection, E. coli SSB, artefact control for HCV NS3 helicase inhibitor project (AID 743268); conditions: Cy5-oligo bound E. coli SSB, fluorescence interference
[16] = test system: Hepatitis C virus NS3 helicase; test: blockers of NS3h binding to DNA – biochemical, fluorescence polarization, NIH Clinical Collection, primary screen (AID 743270); conditions: NS3 helicase binding to Cy5-dT15 DNA, stronger effect = higher value, concentration not given here
[17] = biological target: Single-stranded DNA-binding protein (Escherichia coli (strain K12)) (UniProt P0AGE0); test: SSB-ssDNA binding inhibitors – biochemical, fluorescence polarization, NIH Clinical Collection, counter-screen for HCV NS3 helicase inhibitor project (AID 743271; in the data active = inhibition above about 28%); conditions: E. coli SSB-DNA binding, stronger effect = higher value, concentration not given here
[18] = compounds distorting NS3 helicase fluorescence signal – biochemical, NIH Clinical Collection, artefact control for HCV NS3 helicase inhibitor project (AID 743272); conditions: fluorescence interference counterscreen, HCV NS3 helicase assay; stronger effect = lower value;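 also: HCV NS3 helicase with a Cy5 labelled single stranded DNA probe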
[19] = test system: Neuropilin-2 / VEGF-C interaction (human); test: small molecules blocking Neuropilin-2/VEGF-C interaction – biochemical, microplate binding format, z-score (AID 743281); conditions: microplate NRP2/VEGF-C binding assay; stronger effect = lower value
[20] = Wnt pathway potentiators raising nuclear beta-catenin – imaging, WNT3A-conditioned medium, mouse C2C12, NPC library, primary screen (AID 1117326; in the data active = nuclear beta-catenin stimulation mostly above about 4.2%, no sharp cut-off; inactive = mostly below about 10%); conditions: stronger effect = higher value
[21] = stimulators of insulin release from INS-1E, primary screen, cell-based, 5 mM glucose, NPC library (AID 1117329;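 active = compound raises insulin release from rat beta cells at 5 mM glucose, no numeric limit stated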); conditions: rat INS-1E insulin secretion, at 10 µM, stronger effect = higher value
[22] = growth inhibition of GSK3B-pretreated HCT116 cells – cell-based, CellTiter-Glo, 0.2 to 20 µM (AID 1117336;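 active = compounds lowering colon cancer cell viability after pretreatment blocking the GSK3B kinase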); conditions: HCT116 viability after GSK3B inhibitor, at 20 µM, stronger effect = higher value
[23] = inhibition of endothelial tube formation, primary screen, imaging, VEGF stimulated, CD31 staining, tube area, NPC library (AID 1117340;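 active = compound that reduces growth-factor-driven endothelial tube area in a mixed cell culture, no cutoff stated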); conditions: VEGF-stimulated ADSC/ECFC co-culture, at 10 µM, stronger effect = higher value
[24] = GLP1 release stimulators, primary, NCI-H716, NPC library (AID 1117341;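 active = compound raises GLP1 secretion from the human gut endocrine cells, with no numeric limit stated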); conditions: NCI-H716 cells, at 10 µM, stronger effect = higher value
[25] = HCT116 colon cancer cell growth inhibition, primary screen, CellTiter-Glo luminescence, NPC library (AID 1117342;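 active = compounds that lower survival of HCT116 colon cancer cells in the luminescence readout, no numeric limit stated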); conditions: at 20 µM (top of the series)
[26] = reduced SW480 viability measured with CellTiter-Glo, NPC library, primary (AID 1117343;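 active = compounds that lower viability of the colon cancer cells in the luminescence readout, with no numeric limit stated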); conditions: CellTiter-Glo luminescence; at 20 µM (top of the series)
[27] = NPC library primary testing for decreased DLD-1 cell viability via CellTiter-Glo (AID 1117346;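 active = compounds that lower survival of DLD-1 colon cancer cells in the luminescence readout, no cutoff given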); conditions: DLD-1 viability, CellTiter-Glo luminescence; at 20 µM (top of the series)
[28] = biological target: 6-phosphogluconate dehydrogenase, decarboxylating (Homo sapiens) (UniProt P52209); test: inhibition of human phosphogluconate dehydrogenase – biochemical, recombinant enzyme, NADPH absorbance, primary screen (AID 1159550;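 active = at least 20% inhibition of 6-phosphogluconate dehydrogenase activity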); conditions: recombinant 6PGD, NADPH absorbance 341 nm; at 10 µM; stronger effect = higher value
[29] = modulation of C. elegans fzo-1 (AID 1259413);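 also: fzo-1 mutant C. elegans worms in liquid wells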; conditions: C. elegans fzo-1 modulator screen, mean read-out; stronger effect = higher value
[30] = EMT-state selective cytotoxicity in co-culture – imaging, PC-3E GFP, TEM4-18 mCherry, primary screen (AID 1345086;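 active = compounds killing one labelled cell type while sparing the other, by normalised counts and ratio limits, not self-fluorescent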;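 also: cells exposed to compound for 72 h before imaging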;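 as to red/green cell ratio (normalised): normalised mesenchymal count divided by normalised epithelial count so high means epithelial killing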); conditions: PC-3E GFP / TEM4-18 mCherry co-culture, imaging cell counts, at 1 µM
[31] = test system: Aerobactin synthetase IucA (Klebsiella pneumoniae); test: inhibition of K. pneumoniae IucA enzyme – biochemical, Tocris library, absorbance (AID 1345561); conditions: purified IucA enzyme assay, absorbance (OD) read-out; stronger effect = lower value;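 tested at 8 µM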;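 also: 100% = enzyme without compound and 0% = no enzyme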
[32] = viability loss in pontine glioma line – cell-based, SU-DIPG-XVII, MIPE5.0, CellTiter-Glo, qHTS, dose response (AID 1347060; cut-off not given, nearly all actives have AC50 up to about 26 µM); conditions: CellTiter-Glo ATP luminescence
[33] = viability loss in pontine glioma line – cell-based, SU-DIPG-XIII, MIPE4.0, CellTiter-Glo, qHTS, dose response (AID 1347061; cut-off not given, nearly all actives have AC50 up to about 37 µM;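 also: cells exposed to compound for 48 hours before readout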); conditions: CellTiter-Glo ATP luminescence
[34] = viability loss in pontine glioma line – cell-based, JHH-DIPG-1, MIPE4.0, CellTiter-Glo, qHTS, dose response (AID 1347062; cut-off not given, nearly all actives have AC50 up to about 27 µM); conditions: JHH-DIPG-1 viability, CellTiter-Glo ATP luminescence
[35] = viability loss in pontine glioma line – cell-based, SU-DIPG-IV, MIPE4.0, CellTiter-Glo, qHTS, dose response (AID 1347063; cut-off not given, nearly all actives have AC50 up to about 30 µM;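 also: compound exposure lasted 48 hours before the viability readout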); conditions: CellTiter-Glo ATP luminescence
[36] = viability loss in pontine glioma line – cell-based, SU-DIPG-XIII, MIPE5.0, CellTiter-Glo, qHTS, dose response (AID 1347064; cut-off not given, nearly all actives have AC50 up to about 23 µM); conditions: CellTiter-Glo ATP luminescence
[37] = viability loss in pontine glioma line – cell-based, SU-DIPG-XXV, MIPE5.0, CellTiter-Glo, qHTS, dose response (AID 1347065; cut-off not given, nearly all actives have AC50 up to about 26 µM;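 also: cells exposed to compound for 48 hours before ATP readout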); conditions: CellTiter-Glo ATP luminescence
[38] = growth inhibition of DIPG cells – cell-based, MIPE4.0 library, CellTiter-Glo luminescence, qHTS (AID 1347066; cut-off not given, nearly all actives have AC50 up to about 30 µM;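 also: cells exposed to compound for 48 hours before readout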); conditions: SU-DIPG-VI viability, CellTiter-Glo ATP luminescence
[39] = JHH-DIPG-1 glioma cell viability, MIPE5.0 library, CellTiter-Glo luminescence, qHTS (AID 1347067; cut-off not given, nearly all actives have AC50 up to about 26 µM;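 also: cells exposed to compound for 48 hours before readout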); conditions: JHH-DIPG-1 glioma viability, CellTiter-Glo ATP luminescence
[40] = growth inhibition of DIPG cells – cell-based, MIPE5.0 library, qHTS (AID 1347068; cut-off not given, nearly all actives have IC50 up to about 30 µM); conditions: SU-DIPG-XXV viability
[41] = blockers of cellular phospholipid synthesis – cell-based, LOPAC library, screen 4, primary screen (AID 1347384); conditions: animal cells, phospholipid biosynthesis inhibition screen; at 10 µM
[42] = MELAS cybrid and Rieske KO viability enhancers – cell-based, MELAS cybrids, Rieske KO mouse fibroblasts, CellTiter-Glo, primary screen (AID 1508586;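 active = mean z-score across replicates of 1.96 or higher in either the MELAS or the Rieske mutant cell line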;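 also: z relative to plate mean and SD of compound and empty wells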); conditions: low glucose
[43] = biological target: NAD(+) hydrolase SARM1 (Homo sapiens) (UniProt Q6SZW1); test: blocking NAD cleavage by SARM1 SAM-TIR – cell lysate, NAD-Glo luminescence (AID 1508614;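 active = compound whose remaining NAD level is above about 45 nM, limit read from the data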;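 also: higher remaining NAD means stronger inhibition of SARM1 NADase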); conditions: SAM-TIR HEK293T lysate NADase, at 1 µM, stronger effect = higher value
[44] = biological target: Mitogen-activated protein kinase 7 (Homo sapiens) (UniProt Q13164); test: Gal4-ERK5 driven luciferase induction – cell-based, HTS, primary screen (AID 1508626;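 active = luciferase signal above three times the same-plate solvent-only control wells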;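 also: luciferase driven by Gal4-ERK5 fusion binding five Gal4 sites before minimal TATA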); conditions: HeLa Gal4-ERK5 transactivation, 18 h, at 5 µM, stronger effect = higher value
[45] = test system: F380Y; test: BK channel mutant inhibitors and activators – cell-based, U2OS BacMam, thallium flux, beta subunits, selectivity assay, profiling panel (AID 1259406;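 active = thallium flux through the channel raised or lowered by more than 3 SD from vehicle-only wells, actives on both sides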;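 also: initial slope of Thallos dye fluorescence rise after thallium is added; log ratio against the mean of 0.3% DMSO vehicle wells on the same plate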); conditions: U2OS BacMam BK variants, at 30 µM
[46] = test system: F380Y/beta2Delta; test: as above; conditions: U2OS BacMam BK variants, at 30 µM
[47] = biological target: Calcium-activated potassium channel subunit alpha-1 (Homo sapiens) + Leucine-rich repeat-containing protein 26 (Homo sapiens) (UniProt Q12791+Q2I0M4); test: as above; conditions: U2OS BacMam BK variants, F380Y/Slo1WT/gamma1, at 30 µM
[48] = test system: R275C; test: as above; conditions: U2OS BacMam BK variants, at 30 µM
[49] = test system: R275C/beta1; test: as above; conditions: U2OS BacMam BK variants, at 30 µM
[50] = test system: R275C/beta2Delta; test: as above; conditions: U2OS BacMam BK variants, at 30 µM

Calcium-activated potassium channel subunit alpha-1 (Homo sapiens) + Leucine-rich repeat-containing protein 26 (Homo sapiens), sequence (Q2I0M4 whole entry, looked up, one chain of several): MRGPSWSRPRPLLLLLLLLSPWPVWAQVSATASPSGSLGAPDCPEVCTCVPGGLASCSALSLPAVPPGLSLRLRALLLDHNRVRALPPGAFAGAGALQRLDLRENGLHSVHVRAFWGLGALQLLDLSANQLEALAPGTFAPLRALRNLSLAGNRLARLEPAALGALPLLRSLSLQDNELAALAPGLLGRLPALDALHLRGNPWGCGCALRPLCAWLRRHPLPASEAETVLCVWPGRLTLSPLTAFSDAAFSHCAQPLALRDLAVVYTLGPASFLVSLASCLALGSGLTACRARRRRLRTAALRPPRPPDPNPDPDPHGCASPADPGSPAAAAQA
Mitogen-activated protein kinase 7 (Homo sapiens), sequence (Q13164 whole entry, looked up, the tested form may be a part): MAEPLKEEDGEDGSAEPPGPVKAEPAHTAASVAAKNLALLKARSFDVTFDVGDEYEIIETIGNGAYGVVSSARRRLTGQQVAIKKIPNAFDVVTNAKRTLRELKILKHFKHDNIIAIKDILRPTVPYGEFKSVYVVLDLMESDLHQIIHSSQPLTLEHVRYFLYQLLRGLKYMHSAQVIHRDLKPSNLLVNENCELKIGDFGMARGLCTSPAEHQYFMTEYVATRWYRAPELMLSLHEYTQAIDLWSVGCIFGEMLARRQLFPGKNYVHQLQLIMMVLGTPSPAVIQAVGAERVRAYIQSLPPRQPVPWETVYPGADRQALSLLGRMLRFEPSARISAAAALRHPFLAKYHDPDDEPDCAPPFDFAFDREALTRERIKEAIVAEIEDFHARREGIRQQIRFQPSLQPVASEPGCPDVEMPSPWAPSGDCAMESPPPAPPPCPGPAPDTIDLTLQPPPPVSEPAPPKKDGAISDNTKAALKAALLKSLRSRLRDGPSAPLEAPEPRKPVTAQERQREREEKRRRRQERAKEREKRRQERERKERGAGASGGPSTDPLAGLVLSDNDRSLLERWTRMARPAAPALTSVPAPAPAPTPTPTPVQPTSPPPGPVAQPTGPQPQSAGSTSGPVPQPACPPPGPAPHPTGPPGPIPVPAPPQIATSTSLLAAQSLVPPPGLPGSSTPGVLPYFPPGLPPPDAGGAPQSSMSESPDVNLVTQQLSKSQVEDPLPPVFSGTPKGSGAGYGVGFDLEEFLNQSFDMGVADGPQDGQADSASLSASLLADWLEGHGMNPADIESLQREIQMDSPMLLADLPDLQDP
NAD(+) hydrolase SARM1 (Homo sapiens), sequence (Q6SZW1 whole entry, looked up, the tested form may be a part): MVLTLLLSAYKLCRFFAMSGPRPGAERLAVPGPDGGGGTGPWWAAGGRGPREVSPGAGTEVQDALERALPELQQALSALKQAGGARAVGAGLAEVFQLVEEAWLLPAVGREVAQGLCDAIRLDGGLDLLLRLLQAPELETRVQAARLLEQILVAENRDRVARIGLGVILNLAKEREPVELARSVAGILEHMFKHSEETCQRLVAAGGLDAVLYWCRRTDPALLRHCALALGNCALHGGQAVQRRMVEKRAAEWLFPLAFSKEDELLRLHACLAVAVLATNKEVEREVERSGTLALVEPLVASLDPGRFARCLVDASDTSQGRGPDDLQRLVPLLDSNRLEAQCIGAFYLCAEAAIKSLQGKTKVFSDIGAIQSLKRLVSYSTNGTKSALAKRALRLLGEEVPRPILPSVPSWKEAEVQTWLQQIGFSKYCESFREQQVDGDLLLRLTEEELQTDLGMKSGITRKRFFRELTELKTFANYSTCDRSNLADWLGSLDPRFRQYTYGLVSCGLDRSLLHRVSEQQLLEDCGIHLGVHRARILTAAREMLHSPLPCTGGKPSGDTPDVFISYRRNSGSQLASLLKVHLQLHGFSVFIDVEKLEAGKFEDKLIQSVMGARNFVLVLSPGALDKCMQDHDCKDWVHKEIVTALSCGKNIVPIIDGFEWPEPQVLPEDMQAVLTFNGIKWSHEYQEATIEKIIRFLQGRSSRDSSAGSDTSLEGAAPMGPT
ATP-dependent translocase ABCB1 (Homo sapiens), sequence (P08183 whole entry, looked up): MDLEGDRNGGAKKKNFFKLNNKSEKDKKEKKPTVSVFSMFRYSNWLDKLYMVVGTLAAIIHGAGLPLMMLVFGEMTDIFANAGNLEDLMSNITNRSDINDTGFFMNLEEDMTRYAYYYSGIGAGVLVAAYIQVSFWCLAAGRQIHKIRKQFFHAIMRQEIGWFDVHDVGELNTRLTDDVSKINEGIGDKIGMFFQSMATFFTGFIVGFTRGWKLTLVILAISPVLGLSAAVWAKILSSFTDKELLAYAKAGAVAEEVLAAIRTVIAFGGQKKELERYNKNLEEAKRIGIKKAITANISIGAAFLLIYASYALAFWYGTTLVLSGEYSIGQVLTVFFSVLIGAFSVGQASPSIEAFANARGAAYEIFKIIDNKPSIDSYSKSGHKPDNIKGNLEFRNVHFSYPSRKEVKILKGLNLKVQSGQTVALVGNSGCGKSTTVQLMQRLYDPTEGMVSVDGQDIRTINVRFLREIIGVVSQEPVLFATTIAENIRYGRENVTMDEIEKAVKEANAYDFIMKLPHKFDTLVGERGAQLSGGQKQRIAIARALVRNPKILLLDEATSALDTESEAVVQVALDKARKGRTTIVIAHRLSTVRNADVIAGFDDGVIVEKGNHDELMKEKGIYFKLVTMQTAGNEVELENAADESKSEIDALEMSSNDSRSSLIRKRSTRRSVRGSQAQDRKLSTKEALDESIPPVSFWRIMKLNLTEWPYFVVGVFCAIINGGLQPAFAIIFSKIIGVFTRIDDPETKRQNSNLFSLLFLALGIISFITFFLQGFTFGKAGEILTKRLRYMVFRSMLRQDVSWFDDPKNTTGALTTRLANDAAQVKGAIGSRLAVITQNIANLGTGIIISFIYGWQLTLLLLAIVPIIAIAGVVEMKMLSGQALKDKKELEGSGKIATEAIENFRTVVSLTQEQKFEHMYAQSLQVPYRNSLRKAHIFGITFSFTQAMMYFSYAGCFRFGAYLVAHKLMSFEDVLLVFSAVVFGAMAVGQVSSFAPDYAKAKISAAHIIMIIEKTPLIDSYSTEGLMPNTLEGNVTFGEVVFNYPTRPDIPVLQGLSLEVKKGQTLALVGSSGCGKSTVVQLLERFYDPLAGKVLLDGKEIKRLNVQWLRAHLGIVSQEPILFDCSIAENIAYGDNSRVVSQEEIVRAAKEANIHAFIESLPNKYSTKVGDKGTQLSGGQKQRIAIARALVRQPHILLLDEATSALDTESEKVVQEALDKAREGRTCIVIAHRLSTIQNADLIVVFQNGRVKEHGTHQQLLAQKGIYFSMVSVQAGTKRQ
6-phosphogluconate dehydrogenase, decarboxylating (Homo sapiens), sequence (P52209 whole entry, looked up): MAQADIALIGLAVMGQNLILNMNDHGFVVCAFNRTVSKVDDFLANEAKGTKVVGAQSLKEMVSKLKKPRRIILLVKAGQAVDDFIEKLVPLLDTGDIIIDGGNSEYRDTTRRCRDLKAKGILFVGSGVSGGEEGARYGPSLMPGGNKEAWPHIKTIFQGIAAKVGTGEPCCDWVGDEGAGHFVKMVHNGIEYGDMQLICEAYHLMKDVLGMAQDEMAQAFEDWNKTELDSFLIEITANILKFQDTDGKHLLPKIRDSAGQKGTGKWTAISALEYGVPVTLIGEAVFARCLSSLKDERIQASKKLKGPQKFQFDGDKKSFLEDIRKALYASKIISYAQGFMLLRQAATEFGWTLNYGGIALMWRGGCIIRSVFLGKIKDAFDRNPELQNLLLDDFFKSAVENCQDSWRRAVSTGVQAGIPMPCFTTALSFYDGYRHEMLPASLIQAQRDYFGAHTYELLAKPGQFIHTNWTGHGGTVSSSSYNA

Nc1c2c(nc3ccccc13)CCCC2
38.8%: inhibition of aggregation [6]
0.878: normalised LDH release [7]
0.161 and -0.102: z-score ([42]; Rieske KO mouse fibroblast survival, CellTiter-Glo 72 h)
-14.1%: inhibition [2]
2: inclusion score [9]
4.59%: glutamate uptake change [8]
0.89: normalised cell number ([30]; measured here: epithelial PC-3E GFP cell survival)
0.63: cytochrome c release ratio [5]
1.23: aggregation suppression score [10]
1.21: score [3]
inactive: period change [11] -0.225 h | survival [12] 6.42 | inhibition [13] -2% | fluorescence ratio (interference) [14] 1 | fluorescence ratio [15] 0.95 | inhibition [16] -4.36% | inhibition [17] -0.1% | fluorescence ratio [18] 0.85 | z-score [19] -0.542 | nuclear beta-catenin stimulation ([20]; at 10 µM) 1.3% | viability decrease [22] 2.75% | tube area decrease [23] 19% | GLP1 secretion stimulation [24] 13% | inhibition of viability [25] 4.9% | viability decrease (inhibition) [26] 22.5% | viability decrease (inhibition) [27] 3.1% | inhibition [28] -0.369% | mean signal [29] 215 | red/green cell ratio (normalised) ([30]; actives lie on both sides, counts scaled to control wells, 1 = unselective) 1.47 | remaining activity [31] 109% | outcome [32] | outcome [33] | outcome [34] | outcome [35] | outcome [36] | outcome [37] | outcome [38] | outcome [39] | outcome [40] | outcome [41] | z-score ([42]; MELAS cybrid survival, CellTiter-Glo 48 h, stronger effect = higher value) 0.221 and 0.852 | remaining NAD [43] 10 nM | luciferase signal [44] 164 AU | log fold change Tl+ flux [45] 0.0646 | log fold change Tl+ flux [46] -0.00945 | log fold change Tl+ flux [47] 0.00974 | log fold change Tl+ flux [48] 0.0238 | log fold change Tl+ flux [49] -0.0128 | log fold change Tl+ flux [50] -0.0194
2.2%: nuclear beta-catenin stimulation ([20]; stimulation, at 2 µM)
active: fluorescence slope change [1] 56.2% | insulin secretion stimulation [21] 32.7%
1.3: normalised cell number ([30]; measured here: mesenchymal TEM4-18 mCherry cell survival)
-13.1: rescue above control [4]
